High-throughput results: PubChem, National Center for Advancing Translational Sciences (NCATS)
FLuc counter: inhibits or activates purified firefly luciferase, miR-21 counter-screen; 6.9% of 360,000 active; purified FLuc, Km substrates, luminescence inhibition; Potency, µM (doses to about 57.5 µM), without a hit: at the highest dose activity change, negative = inhibition, usual class: inhibitors; P08659;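 note: plate controls were vehicle for no effect and reference inhibitor for full effect; nearly all actives have a fitted effect of over 55% in size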
Target sequence (P08659 whole entry, looked up): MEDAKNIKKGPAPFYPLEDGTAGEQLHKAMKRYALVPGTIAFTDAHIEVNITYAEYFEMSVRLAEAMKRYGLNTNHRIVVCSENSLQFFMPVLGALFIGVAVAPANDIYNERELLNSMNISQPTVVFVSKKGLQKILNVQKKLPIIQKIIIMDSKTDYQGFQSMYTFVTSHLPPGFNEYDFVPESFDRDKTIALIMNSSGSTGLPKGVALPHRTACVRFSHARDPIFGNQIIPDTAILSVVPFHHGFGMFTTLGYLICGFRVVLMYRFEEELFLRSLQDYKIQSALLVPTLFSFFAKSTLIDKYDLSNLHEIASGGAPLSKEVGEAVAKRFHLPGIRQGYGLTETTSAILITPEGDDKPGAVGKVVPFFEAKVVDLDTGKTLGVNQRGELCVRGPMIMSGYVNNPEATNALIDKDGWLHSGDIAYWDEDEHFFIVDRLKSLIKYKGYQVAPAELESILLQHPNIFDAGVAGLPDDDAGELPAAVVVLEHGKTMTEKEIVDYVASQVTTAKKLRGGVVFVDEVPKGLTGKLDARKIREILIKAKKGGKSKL
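Purified P. pyralis luciferase, 10 nM final, with Km-level 10 uM D-luciferin and 10 uM ATP in 50 mM Tris acetate pH 7.5, 10 mM Mg acetate, 0.01% Tween-20, 0.05% BSA; 6-point qHTS titration about 60 µM downward; luminescence read.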
Rab9 prom act: activators of Rab9 promoter | Huh7 Rab9 promoter-luciferase reporter, luminescence, 24 h | Potency, µM (doses to about 9.22 µM), without a hit: at the top dose activation, negative = inhibition, hits mostly activators | 2.8% of 320,000 active; note: % of control where 0% means no effect; nearly all actives have a fitted effect of over 60% in size
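Huh7 cells stably carrying Rab9 promoter–luciferase reporter, plated 1500 cells/well, compound added after 2 h and incubated 24 h at 37 °C; luciferase luminescence then read after 10 min with detection reagent.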
NPC1 promoter act: activates the NPC1 promoter | Huh7 NPC1 promoter luciferase reporter, 24 h | Potency, µM (highest dose often 9.22 µM), for the others: at the highest dose activation, most hits filed as activators | 2.4% of 320,000 active; note: % of control where 0% means no effect; nearly all actives have a fitted effect of over 60% in size
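Luciferase expression driven by the NPC1 promoter was measured in stably transfected Huh7 cells after a 24 h compound incubation, using a luciferase reagent and a luminescence read.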
SMN2 splice up: SMN2 splice variant enhancement. HEK293 SMN2-luciferase splicing reporter, luminescence, 30-36 h. Potency, µM (series often up to 46.1 µM), for the others: at the highest dose activity change, positive = activation, hits mostly activators. 2.8% of 210,000 active. AID 1458; note: % of control where 0% means no effect; nearly all actives have a fitted effect of over 55% in size
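HEK293 cells carry an SMN2 […]–luciferase reporter in which exon 7 inclusion puts luciferase in frame. Cells were plated 10-12 h before compound addition, then incubated 30-36 h at 37C. ONE-Glo luminescence was read; sodium butyrate at 4.5 mM final served as control.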
KinaseGlo FLuc: Kinase-Glo luciferase inhibition (counter-screen). Q27757. Kinase-Glo luciferase, ATP luminescence, 8 min. Potency, µM (titrated, usually from 38.3 µM), without a hit: at the highest dose activity change, negative = inhibition, usual class: inhibitors. 0.28% of 200,000 active; note: % is set by controls: 0 for no effect and ±100 for the full control effect; nearly all actives have a fitted effect of over 60% in size
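Compound is pinned into ATP-containing buffer (10 uM ATP, imidazole pH 7.2, 7 mM MgCl2). Kinase-Glo luciferase reagent is then added. Light output is recorded following an 8-min room-temperature incubation.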
ELG1 genotox: induces genotoxicity in HEK293T cells with luciferase-tagged ELG1 | HEK293T ELG1-luciferase reporter, luminescence, 16 h | 1.3% of 330,000 active | Potency, µM (doses to about 46 µM), inactives show at the top dose activity change, positive = activation, usual class: activators | AID 504466; note: % of control where 0% means no effect; nearly all actives have a fitted effect of over 60% in size
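DMSO vehicle served as control against compound-treated ELG1-luciferase HEK293T cells; exposure lasted 16 hr at 37 °C and 5% CO2, followed by ONE-Glo luminescence detection after 30 min.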
Active calls of the source: *; ? = inconclusive; . = no result given; [ ] = dose if it differs, or a comment. Only some compounds are listed: those with a hit (about 7.5% of all), similar ones and a draw of the others. Calls come from the whole dose curve; as a rule, active = well fitted curve in the direction sought with a large enough effect; inconclusive = small, poorly fitted or top-dose-only effect, or another doubt; inactive = no such curve, though single readings can be large; an effect the other way counts as inactive or inconclusive. Potency is the fitted concentration of half-maximal effect.

SMILES	FLuc counter	Rab9 prom act	NPC1 promoter act	SMN2 splice up	KinaseGlo FLuc	ELG1 genotox
O=C(/C=C/c1ccco1)NC1=NCCS1	11µM*	2.5µM*	2.2µM*	8.9µM*	-15%	9.2µM*
O=C(Nc1nc(-c2cccs2)cs1)c1ccc(S(=O)(=O)N2CCCCC2)cc1	10%	-12%	-7%	-84%	-2%	3%
Cc1cc(C(=O)OCC(=O)N2CCC(c3ccccc3)=N2)ccc1[N+](=O)[O-]	13%	1%	-2%	.	.	3%
COc1cc(-c2cc(-c3ccccc3)nc(SCC(=O)Nc3nccs3)c2C#N)cc(OC)c1OC	2%	6%	-3%	-21%	-2%	3%
COc1cc(O)cc(/C=C/c2ccccc2)c1	.	.	.	?	-3%	.
COc1ccc(C(=O)/C=C/c2ccc(OC3CSC3)cc2)cc1OC	?	-5%	-3%	-90%	-17%	6%
C=CCNC(=O)c1ccc(-c2nc(-c3ccc(Cl)c(Cl)c3)cs2)cc1	1%	1%	-4%	-7%	3%	2%
Cc1ccc(N(C(=O)Cn2nnc(-c3ccc(C)o3)n2)C(C(=O)NC2CCCC2)c2ccco2)cc1 (stereo unspecified)	0%	-6%	2%	28µM*	-6%	4%
COc1cccc(NC(CNS(=O)(=O)c2ccc(Cl)cc2)c2ccccc2)c1 (stereo unspecified)	0%	.	.	9%	.	.
COc1ccc(/C=C/C(=O)c2cc3c(cc2N)OCO3)cc1	2.1µM*	?	?	?	?	?
COc1cc(NC(=O)CCc2c(C)noc2C)c(Cl)cc1C(=O)O	.	.	.	.	.	0%
CCc1ccc(NC(=O)CSc2nccn2-c2ccc(F)cc2)cc1	-13%	.	.	.	.	.
Cc1ccccc1NC(=O)CSc1nc(O)cc(=O)n1C	0%	4%	0%	.	.	-1%
COc1cc(-c2cc(C(=O)Nc3ccc(O)cc3)c3ccccc3n2)cc(OC)c1OC	?	-8%	3%	.	.	-10%
Cc1nn(Cc2ccccc2Cl)c(C)c1NC(=O)c1cc(C(C)C)on1	-15%	.	.	?	.	.
O=C(/C=C/c1ccc(O)cc1)c1ccc(O)cc1O	11µM*	10%[46.1 µM]	17%[46.1 µM]	20%	-3%	?
COc1cc(OC)cc(-c2c(-c3ccc(C(C)=O)cc3)c3cc(-c4cccc5[nH]ccc45)ccc3n2C)c1	.	.	.	.	.	1%
CCCCOc1ccc(CSc2n[nH]c(C)n2)cc1	?	?	?	18µM*	5%	21µM*
O=C(NCCc1ccccc1)c1ccc(NCC2CCCO2)c([N+](=O)[O-])c1 (stereo unspecified)	?	?	?	10µM*	5%	?
CC(=O)Nc1ccc(-c2cc3ccccc3o2)cc1	3µM*	3.2µM*	2.2µM*	11µM*	2%	?
Cc1cc(Br)cc2c(C(=O)NCC3CCCO3)cc(-c3cccs3)nc12 (stereo unspecified)	?	16%	9%	.	.	?
COc1ccccc1-c1noc(-c2cc(OC)c(OC)c(OC)c2)n1	-20%	-6%	0%	17%	3%	0%
CCCCc1nc2ccccc2[nH]1	2%	-5%	2%	6%	5%	0%
Cc1cc(C)c2c(CN3CCC(C)CC3)cc(=O)oc2c1	15µM*	?	?	.	.	?
Cc1ccc(Nc2nc3ccccc3s2)c(C)c1	0.6µM*	1.3µM*	2µM*	2.5µM*	-2%	2.1µM*
SMILES	FLuc counter	Rab9 prom act	NPC1 promoter act	SMN2 splice up	KinaseGlo FLuc	ELG1 genotox
C=CCn1c(C)nnc1SCC(=O)Nc1nccs1	4%	0.089µM*	?	.	.	1%
CCN(CC(=O)Nc1ccc(NC(C)=O)cc1)C(=O)/C=C/c1cn(-c2ccccc2)nc1-c1cccs1	17µM*	?	-1%	.	.	-21%
O=C(Nc1cccc(NC(=O)c2ccco2)c1)c1ccccc1	?	3%	2%	.	.	0%
COc1ccc(NC(=O)C2CCCN(c3nccc(C)n3)C2)cc1 (stereo unspecified)	-1%	-10%	-1%	-8%	-4%	1%
O=c1c2ccccc2nnn1CSc1nnc(-c2ccc3c(c2)OCO3)o1	6.7µM*	?	?	?	-5%	?
O=C(c1ccccc1)c1ccc(N2CCOCC2)c(F)c1	11µM*	3.5µM*	3.5µM*	?	-4%	?
COc1ccccc1OC(=O)c1cc2ccccc2oc1=O	-18%	-2%	-2%	.	.	7%
NC(=O)C1CCN(c2nc(-c3ccc4c(c3)OCO4)cs2)CC1	19µM*	.	.	.	.	.
C/C(=N/NC(=O)c1ccc2nc[nH]c2c1)c1cccs1	11µM*	1.4µM*	2µM*	11µM*	-5%	?
COc1cc(Cl)ccc1OCc1cc(C(=O)N2C[C@]3(C)C[C@H]2CC(C)(C)C3)no1	19µM*	1.8µM*	?	.	.	?
CC(C)(C)c1ccc(C(=O)NC(=S)NCC2CCCO2)cc1 (stereo unspecified)	27µM*	12%	7%	.	.	4%
Cc1ccc(O)c(C2=Nc3ccccc3N=C(c3cccs3)C2)c1	-6%	-4%	-2%	-22%	-1%	-4%
Cc1ccccc1Nc1cc(C)c2c(O)cccc2n1	19µM*	-10%	-1%	-6%	-2%	0%
Cc1ccc(S(=O)(=O)N/N=C\c2ccc3c(c2)OCO3)cc1	15µM*	5%	-5%	9%	1%	2%
Cc1cc(C[n+]2cc(Br)ccc2N)c2ncccc2c1	-2%	-24%	-11%	.	.	-9%
Cc1ccc(/C=C/C(=O)Nc2cc(S(N)(=O)=O)ccc2O)cc1	15µM*	17%	4%	2%	-2%	1%
CCC(=O)Nc1ccc2oc(-c3ccccc3Br)nc2c1	3µM*	2µM*	1.8µM*	10µM*	1%	?
COC(=O)c1ccc(NC(=O)CN2C(=O)CSC2=O)cc1	?	1%	2%	8%	2%	0%
